Most compounds without a hit are left out; they make up all but 2.9% or so of the library.
B2AR arrestin: qHTS assay of beta-arrestin-biased ligands of beta2-adrenergic receptor | AID 492947, 2010 | Beta-2 adrenergic receptor (Homo sapiens), P07550 | 0.02% of 330,000 active | Potency, µM (titrated, usually from 46.1 µM), for the others: top-dose activation, most hits filed as activators | beta-arrestin recruitment to beta2AR, cell-based reporter; active = well fitted activation curve with a large enough effect; inconclusive = small, poorly fitted or top-dose-only effect;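 note: potency is the fitted concentration of half-maximal effect; 0% = DMSO controls and full agonism = EC100 isoproterenol or metaproterenol; nearly all actives have a fitted effect of over 65% in size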
TSHR antagonist: Antagonists of the Thyroid Stimulating Hormone Receptor: HTS campaign | Thyrotropin receptor (Homo sapiens), P16473 | TSHR-expressing cells, TSH-stimulated cAMP HTRF, 2 h; stronger effect = lower value | activity change, negative = inhibition, % at 11.5 µM | 0.2% of 330,000 active | AID 504810, 2011;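 active = activity change below a set negative limit, meaning inhibition stronger than a set level, cut at about -70% in these data; inconclusive = activity change between two set negative limits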; note: % is set by controls: 0 for no effect and ±100 for the full control effect
Target sequence (P16473 whole entry, looked up): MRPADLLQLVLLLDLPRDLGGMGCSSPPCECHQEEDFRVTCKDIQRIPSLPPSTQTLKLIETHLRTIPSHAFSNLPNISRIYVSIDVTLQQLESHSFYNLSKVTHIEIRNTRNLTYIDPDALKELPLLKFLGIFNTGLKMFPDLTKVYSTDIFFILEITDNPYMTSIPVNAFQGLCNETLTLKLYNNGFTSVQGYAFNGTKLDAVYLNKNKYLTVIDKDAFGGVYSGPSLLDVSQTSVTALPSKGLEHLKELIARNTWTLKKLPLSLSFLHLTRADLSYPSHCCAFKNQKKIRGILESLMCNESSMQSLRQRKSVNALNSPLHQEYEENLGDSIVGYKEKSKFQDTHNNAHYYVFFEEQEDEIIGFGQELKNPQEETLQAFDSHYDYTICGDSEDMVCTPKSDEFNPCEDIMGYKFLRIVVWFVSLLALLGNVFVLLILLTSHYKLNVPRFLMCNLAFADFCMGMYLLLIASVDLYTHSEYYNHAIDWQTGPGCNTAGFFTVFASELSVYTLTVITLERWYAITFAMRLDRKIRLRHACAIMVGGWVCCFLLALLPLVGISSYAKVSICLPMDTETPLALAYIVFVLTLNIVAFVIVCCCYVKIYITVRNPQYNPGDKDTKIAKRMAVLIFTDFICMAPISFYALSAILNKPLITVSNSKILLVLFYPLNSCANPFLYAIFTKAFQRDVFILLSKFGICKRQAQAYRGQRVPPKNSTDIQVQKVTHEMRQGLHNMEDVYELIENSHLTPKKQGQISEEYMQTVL
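Cell-based HTRF cAMP assay; TSHR cells + compound, TSH EC80 (4nM final), 2 h, 37 deg C. Lysis with anti-cAMP cryptate and cAMP-d2, 30 min RT, read 665/620 nm.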
DRD3 antagonist: qHTS of D3 Dopamine Receptor Antagonist: qHTS. D(3) dopamine receptor (Homo sapiens), P35462. AID 652054, 2013. max response, negative = inhibition, %. D3R cells, DiscoveRx beta-arrestin luminescence, antagonist mode; stronger effect = lower value. 2.5% of 360,000 active; in the data active = max response below about -50%; inconclusive = no clear call, values can overlap the other calls; note: % is set by controls: 0 for no effect and ±100 for the full control effect
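Cells plated overnight at 1500 cells/well, then exposed to library compounds with dopamine controls for 90 minutes at 37 degrees C. DiscoveRx reagent added for 30–60 minutes at room temperature; luminescence read, quantitative HTS format.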
D3 ag: qHTS of D3 Dopamine Receptor Agonist: qHTS; max activation, %; D3R DiscoveRx beta-arrestin cells, luminescence, 90 min; 0.58% of 410,000 active; AID 652048, 2013; D(3) dopamine receptor (Homo sapiens), P35462; in the data active = max activation above about 30%; note: 0% is about no effect
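Agonist-mode cell screen: cells plated at 1500/well and incubated overnight at 37 °C, then exposed to library compounds for 90 min at 37 °C. Detection reagent was added for 30–60 min at room temperature, and luminescence was read.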
* = called active by the depositor; ? = inconclusive; nt = no result shown.

SMILES	B2AR arrestin	TSHR antagonist	DRD3 antagonist	D3 ag
CN(C)c1ccc(-n2cc3c(=O)n(C)c(=O)n(C)c3c2)cc1	-1%	-16	38	2
Cc1ccc(S(=O)(=O)C(CNS(=O)(=O)c2ccc(F)c(C(F)(F)F)c2)c2ccco2)cc1 (centres undefined)	nt	nt	nt	-5
CCOC(=O)/C(=C\c1ccc(OC)c(OC)c1)C(=O)c1cccnc1	0%	-3	-50*	-18
O=C(CCCN1CCC(O)(c2ccc(Br)cc2)CC1)c1ccc(F)cc1	-1%	7	-122*	-83
Clc1ccc(N2CCN(Cc3cc4ccccn4n3)CC2)cc1	nt	-7	nt	nt
COC(=O)c1ccc(C2c3c(oc4cc(C)c(C)cc4c3=O)C(=O)N2c2ccccn2)cc1 (centres undefined)	nt	nt	nt	8
CCCCn1c(Nc2ccccc2)nc2ccccc21	0%	11	21	2
Cc1ccc(NC(=O)CSc2nn(-c3ccccc3)c(=S)s2)cc1S(=O)(=O)N(C)C	-1%	-44	-63*	6
COc1ccc(NC(=O)c2c(C)oc3ccc(O)c(CN4CCCC(C)C4)c23)cc1 (centres undefined)	nt	nt	nt	2
COC(=O)c1ccccc1NC(=O)Cc1nc(-c2ccc(OC)cc2)no1	nt	nt	nt	-3
O=C(O)c1ccc2c(c1)C(=O)N(Cc1ccccc1)C2=O	0%	-4	-51*	-2
OC(CNCCc1ccccc1)COc1ccc(OCC(O)CNCCc2ccccc2)cc1 (centres undefined)	0%	-8	-52*	-20
Cc1cccc2c1cnn2C(=O)CCC(=O)N1CC(C)CC(C)C1 (centres undefined)	0%	3	17	2
Cc1cc(C)n(CCNC(=O)c2cc(COc3c(F)cccc3F)on2)n1	0%	10	-25	4
O=C(c1ccccc1)c1coc2ccc(O)c(Cl)c12	0%	-25	-52*	-2
COc1cc(/C=C2\CCC/C(=C\c3ccc(O)c(OC)c3)C2=O)ccc1O	-1%	-14	13	-7
COC(=O)CN1C(=O)C(C)(C)c2cc(S(=O)(=O)Nc3ccc(C(C)C)cc3)ccc21	nt	nt	nt	4
Cc1ccccc1C(=O)NCCN1CCC(n2c(=O)[nH]c3ccccc32)CC1	nt	nt	-109*	-11
Cc1nc2ccccc2n1CC(=O)NCc1ccccc1	0%	-10	-50*	-2
CC1(Oc2cccc(F)c2)CCN(Cc2ccc(-c3ccccn3)cc2)C1 (centres undefined)	nt	nt	-67*	-27
NC(c1ccc(F)c(F)c1)c1nc(-c2cncnc2)cs1 (centres undefined)	nt	nt	0	1
COc1ccc(C(C)(C)C)cc1NC(=O)COC(=O)c1cnc(C)cn1	0%	-2	-65*	-13
COc1ccc(OC2C(=O)N(Cc3ccc4c(c3)OCO4)C2c2sccc2C)cc1 (centres undefined)	0%	-12	39	34*
COC(=O)CNC(=O)Nc1cc(C(=O)NCc2ccc(C)cc2)ccc1N1CCCC1	nt	nt	nt	3
Cc1cc(C)nc(Nc2ccccc2Cl)n1	-1%	-10	-70*	-15
SMILES	B2AR arrestin	TSHR antagonist	DRD3 antagonist	D3 ag
O=C(Cc1ccccc1)Nc1cccc(N2C(=O)C=CC2=O)c1	0%	-71*	6	-4
O=C(CN1C(=O)S/C(=C\c2ccc(-c3cc(C(=O)O)ccc3Cl)o2)C1=O)Nc1ccc2c(c1)OCO2	0%	-3	nt	nt
COc1ccsc1C(=O)N1CCN(Cc2ccc3c(c2)OCO3)CC1	0%	-14	-63*	-2
COC(=O)CN1C(=O)[C@H]2[C@@H](c3ccc(C)o3)N3C(=O)CN(CCO)C(=O)[C@@]3(Cc3ccccc3)[C@H]2C1=O	0%	5	0	-4
CCN(CC)C(=O)Cn1c(SCCOc2ccc(Cl)cc2)nc2ccccc21	nt	nt	nt	-1
C=CCSc1nsc(NC(=O)Nc2ccc(F)cc2)n1	-1%	-82*	0	-1
O=C(CSc1nccn1Cc1ccco1)Nc1cc(C(F)(F)F)ccc1Cl	nt	nt	nt	-24
Cc1ccc(S(=O)(=O)c2c(C(=O)c3ccccc3)cnc3cc4c(cc23)OCCO4)cc1	0%	-83*	-1	2
O=C(Cn1cc(COc2ccc(Br)cc2[N+](=O)[O-])nn1)c1ccc(O)cc1	nt	nt	-59*	-14
Cn1c(-c2ccc(N)cc2)nc2ccccc21	0%	12	12	1
COC(=O)C1CCCN1C(=O)c1cccs1 (centres undefined)	0%	19	-76*	-4
CCCCCCNCc1ccc(Br)cc1	-1%	12	-66*	-34
COc1cccc(-c2nnc(SCC(=O)Nc3cc(C)on3)o2)c1	-1%	-1	-65*	-8
CN1/C(=C\P(=O)(N(C)C)N(C)C)C(C)(C)c2ccccc21	0%	3	28	31*
CN(CCCC(=O)O)c1ccc(N=Nc2ccc([N+](=O)[O-])cc2)cc1	nt	nt	-87*	-18
Cc1ccccc1N1C(=O)CC(Sc2nnc(-c3ccccc3)o2)C1=O (centres undefined)	0%	10	-79*	-11
CSc1cccc(NC(=S)N(CCCN2CCC(C)CC2)Cc2cccs2)c1	0%	2	-76*	-16
CCn1c(CN2CCC(C)CC2)nc2cc(S(=O)(=O)N3CCCCC3)ccc21	nt	nt	-83*	-3
Cc1ccc(Cn2c(CNC(=O)CCc3ccccc3)nc3cccnc32)cc1	nt	nt	nt	-2
NC(=O)CC(NC(=O)Cc1cccc2ccccc12)c1ccc(NCc2ccc(F)cc2)c([N+](=O)[O-])c1 (centres undefined)	-1%	-1	-60*	-35
O=C1CC(c2ccccc2)CC(O)=C1C=NCc1ccccc1Cl (centres undefined)	-1%	-14	-92*	-19
COc1ccc(C(OCC(O)CNCCc2ccccc2)c2ccc(OC)cc2)cc1 (centres undefined)	0%	2	-58*	-34
CCc1ccc(C2=C(C)C(N3CCC(C(=O)NCCc4ccco4)CC3)=NS2(=O)=O)cc1	nt	nt	nt	-7
C=C(C)CCC(C)N1CCC(n2nccc2NC(=O)CCCc2ccccc2)CC1 (centres undefined)	0%	-1	-60*	5
CCOC(=O)c1c(S(=O)(=O)NCCc2cccs2)c(C)n(C)c1C	0%	3	-21	-3
NNc1nc(-c2ccccc2)cc(-c2ccccc2)n1	0%	-19	1	-6
Oc1cccc(/C=C/c2ccc3cccc(O)c3n2)c1	0%	-9	?	1
